Test systems include SR leukemia; RPMI-8226 leukemia; OVCAR-5 ovarian; SK-OV-3 ovarian; IGROV1 ovarian; HS 578T breast; NCI/ADR-RES ovarian; OVCAR-8 ovarian; OVCAR-4 ovarian; OVCAR-3 ovarian.
What all share (assay): NCI-60 one-dose screen, 48 h (100 = growth as untreated, 0 = no growth, -100 = all killed)
Holding throughout (details): 10 µM unless noted

Molecules are shown by their SMILES. The panel holds about 83,000 compounds, 20% with a hit somewhere; the sample as a whole holds those more often.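 48-hour exposure, single concentration, 96-well plates; percent growth endpoint where 0 means no net growth. Active: below 10.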 Values without a mark were called inactive. Active and inactive are the calls of the source.

For `O=C(O)C1CSC(c2ccccc2)N1` (stereo not given), the growth in the experiment on SR leukemia was 115%; with RPMI-8226 leukemia, 107%; in the experiment with OVCAR-5 ovarian it was 98.2%; in the experiment on SK-OV-3 ovarian, 99.5%; in the experiment on IGROV1 ovarian, 105%; in the experiment with HS 578T breast it was 88.4%. Moreover, in the experiment on NCI/ADR-RES ovarian, the growth is 99.2%.
For the molecule `CCOC(=O)C1(N)CCCCC1`, the growth in the experiment with RPMI-8226 leukemia was 110%; in the experiment on OVCAR-8 ovarian, 107%; in the experiment with OVCAR-5 ovarian it was 94.6%; in the experiment with OVCAR-4 ovarian, 121%; in the experiment with SK-OV-3 ovarian, 100%; in the experiment with IGROV1 ovarian, 85.4%. The growth was 112% with OVCAR-3 ovarian, 88.6% in the experiment on HS 578T breast and 98.7% in the experiment with NCI/ADR-RES ovarian.
As to `CCOC(=O)N[C@H]1CCc2cc(OC)c(OC)c(OC)c2-c2ccc(SC)c(=O)cc21`, the growth is 3.83% (active) in the experiment on SR leukemia; 20.8% with OVCAR-8 ovarian; 23.3% in the experiment with OVCAR-5 ovarian; 53.4% in the experiment on OVCAR-4 ovarian; 28.7% with SK-OV-3 ovarian; 21.7% with IGROV1 ovarian. In addition, the growth in the experiment on OVCAR-3 ovarian was -9.45% (active); in the experiment with HS 578T breast, 9.15% (active); in the experiment on NCI/ADR-RES ovarian, 0.533% (active).
Turning to `Oc1cccnc1CN1CCCC1`, the growth in the experiment with RPMI-8226 leukemia was 100%; in the experiment on OVCAR-8 ovarian, 94.7%; in the experiment with OVCAR-5 ovarian, 97.9%; with OVCAR-4 ovarian, 108%; in the experiment on SK-OV-3 ovarian, 103%; in the experiment on IGROV1 ovarian, 102%. For the same molecule, the growth with OVCAR-3 ovarian was 117%; in the experiment on HS 578T breast it was 104%; in the experiment on NCI/ADR-RES ovarian it was 108%.
As for `Cc1cccc(C)c1NC(=S)/N=C\c1c(O)[nH]c(=O)[nH]c1=O`, the growth in the experiment on RPMI-8226 leukemia was 98.3%; with OVCAR-8 ovarian, 108%; in the experiment with OVCAR-5 ovarian, 109%; in the experiment on OVCAR-4 ovarian, 104%; in the experiment with SK-OV-3 ovarian it was 94%; with IGROV1 ovarian it was 101%. Further, the figures for the growth in the experiment with OVCAR-3 ovarian, in the experiment with HS 578T breast and in the experiment on NCI/ADR-RES ovarian were 111%, 92% and 108%, respectively.
For the molecule `Cn1c(=O)c2nc3c(=O)n(C)c(=O)n(C)c3nc2n(C)c1=O`, the growth in the experiment with SR leukemia is 82.5%; with OVCAR-8 ovarian, 108%; with OVCAR-5 ovarian, 91.1%; in the experiment with OVCAR-4 ovarian it was 108%; with SK-OV-3 ovarian, 97%; in the experiment with IGROV1 ovarian it was 106%. Moreover, the growth in the experiment on OVCAR-3 ovarian was 107%; in the experiment on HS 578T breast, -27.8% (active); in the experiment on NCI/ADR-RES ovarian it was 97%.
`CCCCNC(=O)c1ccc(OCC)cc1`: the growth is 104% in the experiment with SR leukemia; 99.1% in the experiment on RPMI-8226 leukemia; 96.1% in the experiment with OVCAR-5 ovarian; 101% in the experiment with OVCAR-4 ovarian; 98.7% with SK-OV-3 ovarian; 108% in the experiment with IGROV1 ovarian. Also, the growth is 105% in the experiment on OVCAR-3 ovarian, 101% in the experiment on HS 578T breast and 100% in the experiment with NCI/ADR-RES ovarian.
With `O=C(c1ccccc1)c1ccc(-c2ccc(O)cc2)cc1`, the growth with SR leukemia is 177%; in the experiment with OVCAR-8 ovarian, 82.8%; in the experiment with OVCAR-5 ovarian, 108%; in the experiment with OVCAR-4 ovarian it was 45.6%; in the experiment on SK-OV-3 ovarian, 93.4%; with IGROV1 ovarian it was 25.9%. For the same molecule, the growth was 85.8% in the experiment with OVCAR-3 ovarian, 104% with HS 578T breast and 44.5% in the experiment on NCI/ADR-RES ovarian.
For the molecule `Cc1ccc2nc(N)nnc2c1`, the growth in the experiment on RPMI-8226 leukemia is 95.4%; in the experiment on OVCAR-8 ovarian, 112%; in the experiment with OVCAR-5 ovarian, 102%; in the experiment with OVCAR-4 ovarian, 108%; with SK-OV-3 ovarian, 93.7%; in the experiment with IGROV1 ovarian it was 109%. The growth in the experiment on OVCAR-3 ovarian is 92.7%; in the experiment with HS 578T breast it was 93.3%; in the experiment on NCI/ADR-RES ovarian, 96%.
For the molecule `Cc1ccc(S(=O)(=O)Oc2ccc3sc4c(CO)ccc(NCCN(C)C)c4c(=O)c3c2)cc1`, the growth is -38.8% [100 µM] (active) with SR leukemia; -43.4% [100 µM] (active) in the experiment with RPMI-8226 leukemia; -93.2% [100 µM] (active) with OVCAR-5 ovarian; -97.9% [100 µM] (active) in the experiment on OVCAR-4 ovarian; -85.1% [100 µM] (active) with SK-OV-3 ovarian; -74.1% [100 µM] (active) in the experiment on IGROV1 ovarian. The values for the growth with OVCAR-3 ovarian, in the experiment with HS 578T breast and in the experiment on NCI/ADR-RES ovarian were -79.3% [100 µM] (active), -44.2% [100 µM] (active) and -58% [100 µM] (active), respectively.
As to `CCCCc1ccc2nc(NC(=O)OC)[nH]c2c1`, the growth with RPMI-8226 leukemia was -26.4% (active); in the experiment with OVCAR-8 ovarian, 11.6%; with OVCAR-5 ovarian it was 23%; in the experiment on OVCAR-4 ovarian, 59.4%; in the experiment with SK-OV-3 ovarian, 15.2%; with IGROV1 ovarian it was 15.8%. The growth is -57.8% (active) in the experiment with OVCAR-3 ovarian, 8.57% (active) in the experiment with HS 578T breast and -1.32% (active) in the experiment on NCI/ADR-RES ovarian.
As for `COc1ccc(NNS(=O)(=O)O)cc1`, the growth in the experiment on SR leukemia is 93.2%; in the experiment on OVCAR-5 ovarian it was 93.3%; in the experiment with OVCAR-4 ovarian, 111%; in the experiment with SK-OV-3 ovarian it was 102%; in the experiment on HS 578T breast, 92.2%; with NCI/ADR-RES ovarian, 92.4%.
Regarding `CCOC(=O)c1cc(C)[nH]c(=O)c1C#N`, the growth in the experiment on RPMI-8226 leukemia was 80.4%; in the experiment with OVCAR-8 ovarian, 108%; in the experiment on OVCAR-5 ovarian, 105%; with OVCAR-4 ovarian, 107%; with SK-OV-3 ovarian it was 95.4%; in the experiment with IGROV1 ovarian it was 118%. In addition, the growth is 105% in the experiment with OVCAR-3 ovarian, 107% with HS 578T breast and 109% with NCI/ADR-RES ovarian.
As to `CCCCn1cnc2c(=O)[nH]cnc21`, the growth with RPMI-8226 leukemia was 108%; with OVCAR-8 ovarian, 115%; in the experiment with OVCAR-5 ovarian, 98.7%; with OVCAR-4 ovarian, 113%; in the experiment on SK-OV-3 ovarian, 104%; in the experiment with IGROV1 ovarian, 115%. The growth in the experiment with OVCAR-3 ovarian is 113%; in the experiment on HS 578T breast it was 115%; with NCI/ADR-RES ovarian it was 113%.
Turning to `Oc1cc2ccccc2c(-c2c(O)c(O)cc3ccccc23)c1O`, the growth was -33.3% (active) with RPMI-8226 leukemia; 39% in the experiment with OVCAR-8 ovarian; 51.8% in the experiment on OVCAR-5 ovarian; 27.3% with OVCAR-4 ovarian; 31.7% in the experiment with SK-OV-3 ovarian; -47.5% (active) with IGROV1 ovarian. Also, the growth was 44.9% in the experiment on OVCAR-3 ovarian, 33.9% with HS 578T breast and 23% in the experiment with NCI/ADR-RES ovarian.
